Legend:
Conditions in all cases: concentration: 1 μM, replicates: in singlicate; n = 1
[1] = tested on: ULK2
[2] = tested on: ULK3
[3] = tested on: T1, VEGFR2
T1 construct: gene KDR

[4] = tested on: T2, VPS34
T2 construct: gene PIK3C3

[5] = tested on: VRK2
[6] = tested on: WEE1
[7] = tested on: WEE2
[8] = tested on: WNK1
[9] = tested on: WNK2
[10] = tested on: WNK3
[11] = tested on: WNK4
[12] = tested on: T3, YANK1
T3 construct: gene STK32A

[13] = tested on: T4, YANK2
T4 construct: gene STK32B

[14] = tested on: T5, YANK3
T5 construct: gene STK32C

[15] = tested on: T6, YES
T6 construct: gene YES1

[16] = tested on: T7, YSK1
T7 construct: gene STK25

[17] = tested on: T8, YSK4
T8 construct: gene MAP3K19

[18] = tested on: ZAK
[19] = tested on: ZAP70
[20] = tested on: T9, p38-alpha
T9 construct: gene MAPK14
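Note: KINOMEscan kinase panel screen.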

Structure (SMILES)	%Inh [1] [%]	%Inh [2] [%]	%Inh [3] [%]	%Inh [4] [%]	%Inh [5] [%]	%Inh [6] [%]	%Inh [7] [%]	%Inh [8] [%]	%Inh [9] [%]	%Inh [10] [%]	%Inh [11] [%]	%Inh [12] [%]	%Inh [13] [%]	%Inh [14] [%]	%Inh [15] [%]	%Inh [16] [%]	%Inh [17] [%]	%Inh [18] [%]	%Inh [19] [%]	%Inh [20] [%]
Cn1cc(-c2ccc3c(c2)CCN3C(=O)Cc2cccc(C(F)(F)F)c2)c2c(N)ncnc21 [GSK2606414]	0	3	0	22	20	0	19	3	7	0	0	10	0	19	0	0	34	0	0	0
C[C@@H]1CCN(C(=O)CO)C[C@@H]1N(C)c1ncnc2[nH]ccc12	0	12	0	0	0	0	0	0	0	0	0	19	0	0	0	0	7	7	0	5
Clc1cc(Nc2ncnc3cc[nH]c23)ccc1OCc1ccccn1	14	21	6	13	9	0	0	0	1	20	25	12	3	51	0	0	34	18	0	18
FC(F)(F)c1ccc(-c2cc(-c3c[nH]nc3-c3ccccn3)ccn2)cc1 [GW599550]	0	0	4	0	0	12	0	0	7	31	42	98.8	10	0	6	20	28	24	0	28
Nc1nc(-c2ccccn2)c(-c2ccnc3ccccc23)s1 [GW548057]	0	13	12	9	62	13	0	15	11	50	88	0	7	0	13	14	4	0	4	54
NC(=O)c1sc(-n2cnc3ccccc32)cc1OCc1ccccc1F [GSK1024306]	0	9	6	31	7	7	0	3	27	23	0	0	0	0	0	0	2	0	0	93.4
CSc1nn2c(=O)cc(N3CCOCC3)nc2n1Cc1cccc(Cl)c1Cl [GSK2347225]	0	0	0	97.1	0	29	35	11	18	4	0	16	7	19	31	12	0	0	0	0
Cc1ccc(O)cc1Nc1cc(C(F)(F)F)nc2ccc(-c3ccncc3)cc12 [GW630823]	0	0	0	0	0	0	30	0	0	0	0	0	0	0	23	0	0	10	0	8
Nc1nc(-c2ccc3c(N)n[nH]c3c2)cc(N2CCC[C@@H](C(=O)Nc3ccccc3)C2)n1.O=C(O)C(F)(F)F.O=C(O)C(F)(F)F [GSK2288359]	3	13	18	0	0	8	0	11	6	14	0	4	0	0	0	5	9	3	0	0
FC(F)(F)c1ccc(-c2nn3ncccc3c2-c2ccnc(Nc3cccc(C(F)(F)F)c3)n2)cc1 [GW828205]	0	0	0	8	0	5	11	0	0	0	0	0	0	0	0	0	0	0	42	0

Reference: paper PMC5540273 (PLoS ONE, 2017)
